# “And” between values parts separate entries of the source, which are not always exact repeats. Identical values can stand only once. Records with an inconclusive call do not appear. The source made the active and inactive calls. How the source made its calls, unless noted: active means hit-call score of the fitted dose curve at least 0.9, where 1 is the maximum; inactive means score below 0.9.
# Experiments:
# [1] = CCTE_Shafer_MEA_acute_burst_percentage_mean: CCTE's Neural Acute Assay for Percentage of Spikes in a Burst, Shafer Lab (AID 2284017);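 on AC50: curve fitted for loss of signal so potency reflects decreased burst percentage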
# How it was run: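 Primary rat cortical neurons on 48-well MEA plates, treated on DIV 13 or 15 at 0.03-40 uM. Spikes detected at 8x rms noise at 37C; percent change from 40-min baseline to 40-min post-dose recording, fitted versus DMSO.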
# [2] = CCTE_Shafer_MEA_acute_burst_percentage_std: CCTE's Neural Acute Assay for Standard Deviation of Burst Percentage, Shafer Lab (AID 2284018);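 further: fitted in the negative direction so actives lower burst percentage SD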
# How it was run: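 Primary rat cortical neurons on 16-electrode MEA wells were recorded 40 min at baseline (DIV 13 or 15), then 40 min after compound (0.03-40 uM), at 37 C. Well value is SD across electrodes of spikes-in-bursts/total spikes; endpoint is percent change, DMSO-referenced.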
# [3] = CCTE_Shafer_MEA_acute_per_network_burst_spike_number_mean: CCTE's Neural Acute Assay for Average Number of Spikes in a Network Burst, Shafer Lab (AID 2284019)
# How it was run: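 Primary rat cortical neurons on 16-electrode MEA wells, DIV 13 or 15, 37 C; 40-min baseline then 40-min recording with compound (0.03-40 uM). Spikes per network burst (total spikes/number of bursts) expressed as percent change from baseline, DMSO reference.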
# [4] = CCTE_Shafer_MEA_acute_per_network_burst_spike_number_std: CCTE's Neural Acute Assay for Standard Deviation of Number of Spikes in a Network Burst, Shafer Lab (AID 2284020);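 further: fitted for decrease in spike-number SD versus DMSO so actives lower it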
# How it was run: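 Primary rat cortical neurons on 48-well MEAs (16 electrodes/well) recorded at DIV 13 or 15: 40-min baseline, then 40 min with compound (0.03-40 uM), 37 C. Value is percent change in SD of spikes per network burst, relative to DMSO.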
# [5] = CCTE_Shafer_MEA_acute_per_network_burst_electrodes_number_mean: CCTE's Neural Acute Assay for Mean Number of Electrodes in a Network Burst, Shafer Lab (AID 2284021);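 further: curves fitted for decreases only so hits reduce electrodes per burst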
# How it was run: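 Rat primary cortical neurons on 16-electrode MEA wells were recorded 40 min at baseline on DIV 13 or 15, then 40 min after compound (0.03-40 uM), at 37 C. Value is percent change per well, fitted in loss direction versus DMSO.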
# [6] = CCTE_Shafer_MEA_acute_network_burst_percentage: CCTE's Neural Acute Assay for Percentage of Network Bursts, Shafer Lab (AID 2284022);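 further: curves fitted for loss so actives lower network burst percentage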
# How it was run: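 Primary rat cortical neurons on 16-electrode MEA wells, treated on DIV 13 or 15 with compound (0.03-40 uM); 40-min baseline and 40-min post-exposure recordings at 37 C. Value is percent change in spikes within network bursts versus baseline, DMSO negative control.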
# [7] = CCTE_Shafer_MEA_acute_cross_correlation_area: CCTE's Neural Acute Assay for Area of Cross Correlation, Shafer Lab (AID 2284024);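 further: area under pooled inter-electrode spike cross-correlation near zero lag as percent change from own baseline; curves fitted for loss of cross-correlation area so actives lower synchrony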
# How it was run: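 Primary rat cortical neurons on 48-well MEA plates (16 electrodes/well) were recorded 40 min at baseline on DIV 13 or 15, then 40 min with compound (0.03-40 uM) at 37 C; cross-correlation area expressed as percent change from baseline.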
# [8] = CCTE_Shafer_MEA_acute_synchrony_index: CCTE's Neural Acute Assay for Synchrony, Shafer Lab (AID 2284027);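 further: network synchrony index of spontaneous spiking in primary rat cortical neurons on MEAs; fitted for loss of signal so actives lower synchrony relative to DMSO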
# How it was run: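 Spontaneous firing of mature rat cortical networks is captured extracellularly on microelectrode arrays at 37 C, with wells needing ≥10 active electrodes. Each compound (0.03-40 uM) is judged by the change in synchrony index from baseline over 40 min.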
# [9] = CCTE_Shafer_MEA_dev_AB: CCTE's Alamar Blue Assay for Cytotoxicity in the Neural Network Formation Assay, Shafer Lab (AID 2284083; active means hit-call score of the fitted dose curve at least 0.9, where 1 is the maximum;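 further: twelve days of exposure from plating with re-dosing on DIV 5 and 9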)
# How it was run: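 Primary rat cortical neurons on PEI-coated 48-well MEA plates, 1.5 x 10^5 cells/well in laminin drop; compound exposure from day 0 of plating for twelve days, renewed at medium changes on DIV 5 and 9. Viability read as resazurin reduction by fluorescence, relative to DMSO.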
# [10] = CCTE_Shafer_MEA_acute_LDH: CCTE's Lactate Dehydrogenase Assay for Cytotoxicity in the Neural Acute Assay, Shafer Lab (AID 2284086; active means hit-call score of the fitted dose curve at least 0.9, where 1 is the maximum;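 further: active means LDH release rises above DMSO vehicle level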)
# How it was run: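 Released lactate dehydrogenase, read at 490 nm, indicated cytotoxicity after acute 40-min compound treatment of rat cortical neuron networks grown on 48-well MEA plates.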
# [11] = CCTE_Mundy_HCI_hN2_NOG_NeuriteCount: CCTE's Neurite Outgrowth Assay in human hN2 cells for Neurite Count, Mundy Lab (AID 2284219; active means hit-call score of the fitted dose curve at least 0.9, where 1 is the maximum)
# How it was run: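 In this morphology assay, hNP1-derived neurons received test chemical 2 h post-plating and were fixed two days later in warm paraformaldehyde/sucrose containing Hoechst 33342. Neurites, labelled by rabbit anti-βIII-tubulin (1:800) and Alexa Fluor-488 (1:500), were counted automatically.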
# [12] = CCTE_Mundy_HCI_hN2_NOG_NeuriteLength: CCTE's Neurite Outgrowth Assay in human hN2 cells for Neurite Length, Mundy Lab (AID 2284220; active means hit-call score of the fitted dose curve at least 0.9, where 1 is the maximum)
# How it was run: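 Using βIII-tubulin immunofluorescence and Hoechst nuclear counterstain, this component quantifies neurite length in hNP1-derived neurons.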
# [13] = CCTE_Mundy_HCI_Cortical_Synap_Neur_Matur_NeuronCount: CCTE's Synaptogenesis and Neurite Maturation Assay in rat cortical cells for Neuron Count, Mundy Lab (AID 2284242; active means hit-call score of the fitted dose curve at least 0.9, where 1 is the maximum;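 further: neuron number from Hoechst nuclei and MAP2 staining by high-content imaging; hits reduce neuron count versus DMSO baseline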)
# How it was run: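 Imaging-based neuron count in rat cortical cultures after chemical exposure from DIV 7 to DIV 12, with AraC added at DIV 5. Activity is fitted relative to DMSO.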
# [14] = IUF_NPC1b_proliferation_BrdU_72hr: Leibniz Research Institute for Environmental Medicine (IUF) 72-hour Neural Progenitor Cell Bromodeoxyuridine (BrdU) Proliferation Assay (NPC1b) (AID 2284207)
# How it was run: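 hNPC spheres (primary, GW 16-19 fetal cortex), single sphere/well, EGF+FGF medium; 72 h compound, no renewal; BrdU pulse last 16 h; luminescent ELISA; activity vs DMSO baseline; growth-factor withdrawal as positive control.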
# [15] = IUF_NPC1a_proliferation_area_72hr: Leibniz Research Institute for Environmental Medicine (IUF) 72-hour Neural Progenitor Cell Proliferation Area Assay (NPC1a) (AID 2284208)
# How it was run: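 Read-out: increase in sphere area over 72 h by automated phase-contrast imaging, fitted in positive direction versus DMSO baseline. One hNPC sphere (0.25-0.35 mm) per well in EGF/FGF medium; growth-factor withdrawal served as positive control.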
# [16] = IUF_NPC1_viability_72hr: Viability Assessment at 72 hours in the Leibniz Research Institute for Environmental Medicine (IUF) Neural Progenitor Cell Proliferation Assay (NPC1) (AID 2284209)
# How it was run: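 Each well receives one 0.3 mm progenitor sphere from fetal brain cortex; test chemical is added at plating and left three days. Viability comes from alamar blue fluorescence, multiplexed with LDH and BrdU readouts in the same well.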
# [17] = IUF_NPC2c_oligodendrocyte_migration_120hr: Leibniz Research Institute for Environmental Medicine (IUF) 120-hour Neural Progenitor Cell Migration Assay for Oligodendrocyte Migration (NPC2c) (AID 2284297);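 further: O4-positive oligodendrocyte migration distance divided by radial glia migration distance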
# How it was run: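 Human fetal cortex-derived neural progenitor spheres (0.3 mm) were plated on poly-D-lysine/laminin in N2 differentiation medium and exposed to 7 concentrations for 120 h, with half-medium renewal at day 3. Oligodendrocyte migration distance was normalized to radial glia migration, relative to DMSO.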
# [18] = IUF_NPC2a_radial_glia_migration_120hr: Leibniz Research Institute for Environmental Medicine (IUF) 120-hour Neural Progenitor Cell Migration Assay for Radial Glia Migration (NPC2a) (AID 2284298)
# How it was run: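 Single 0.3 mm primary human fetal-cortex (GW 16-19) NPC spheres were plated on poly-D-lysine/laminin in N2 differentiation medium and exposed from day 0 for 120 h, half-medium refreshed day 3. Migration distance came from Hoechst nuclei-density imaging, relative to DMSO.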
# [19] = IUF_NPC2a_radial_glia_migration_72hr: Leibniz Research Institute for Environmental Medicine (IUF) 72-hour Neural Progenitor Cell Migration Assay for Radial Glia Migration (NPC2a) (AID 2284299)
# How it was run: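 Migration out of plated human neural progenitor spheres is scored at 72 h as the distance in um from the sphere core edge to the edge of the migration area. Values are the mean of four manual measurements per well, normalised to DMSO.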
# [20] = IUF_NPC2b_neuronal_migration_120hr: Leibniz Research Institute for Environmental Medicine (IUF) 120-hour Neural Progenitor Cell Migration Assay for Neuron Migration (NPC2b) (AID 2284300)
# How it was run: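 Primary human fetal cortex neural progenitor spheres (0.3 mm) plated on poly-D-lysine/laminin in N2 differentiation medium, exposed 120 h with half-medium refresh at day 3. TUBB3-stained neuron distance from sphere core, normalized to radial glia migration, versus DMSO.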
smiles,measurement,setting,value
CN(C)C(=O)C(CCN1CCC(O)(c2ccc(Cl)cc2)CC1)(c1ccccc1)c1ccccc1,AC50,[1],2.27 µM (active)
same,AC50,[2],0.068 µM (active)
same,outcome,[3],inactive
same,outcome,[4],inactive
same,outcome,[5],inactive
same,outcome,[6],inactive
same,outcome,[7],inactive
same,AC50,[8],2.29 µM (active)
same,AC50,[9],5.74 µM (active) and 5.44 µM (active) and 5.02 µM (active)
same,outcome,[10],inactive
same,AC50,[11],16 µM (active)
same,AC50,[12],15.8 µM (active)
same,AC50,[13],8.36 µM (active)
Cc1c(O)cccc1C(=O)N[C@@H](CSc1ccccc1)[C@H](O)CN1C[C@H]2CCCC[C@H]2C[C@H]1C(=O)NC(C)(C)C,AC50,[9],10.1 µM (active)
same,AC50,[14],8 µM (active)
same,AC50,[15],25 µM (active)
same,AC50,[16],14 µM (active)
same,AC50,[13],4.18 µM (active)
same,AC50,[17],12.7 µM (active)
same,AC50,[18],8.08 µM (active)
same,AC50,[19],13.4 µM (active)
same,AC50,[20],19.9 µM (active)
CC1(C)S[C@@H]2[C@H](NC(=O)[C@H](N)c3ccc(O)cc3)C(=O)N2[C@H]1C(=O)O,outcome,[1],inactive
same,outcome,[2],inactive
same,outcome,[3],inactive
same,outcome,[4],inactive
same,outcome,[5],inactive
same,outcome,[6],inactive
same,outcome,[7],inactive
same,outcome,[8],inactive
same,outcome,[10],inactive
same,outcome,[14],inactive
same,outcome,[15],inactive
same,outcome,[16],inactive
same,outcome,[11],inactive
same,outcome,[12],inactive
same,outcome,[17],inactive
same,outcome,[18],inactive
same,outcome,[19],inactive
same,outcome,[20],inactive

# Source: PubChem BioAssay (EPA / NIEHS)
